Compound activity: PubChem BioAssay, several laboratories
Only some compounds are listed: those with a hit (about 3% of all), similar ones and a draw of the others.
Rv3671c inh: inhibitors of M. tuberculosis serine protease Rv3671c | P9WHR9 | inhibition, % at 5.96 µM | 320,000 compounds, 0.048% hits; in the data active = inhibition above about 38%;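 also: extracellular domain of Rv3671c used as enzyme; 0% = enzyme with DMSO and 100% = no enzyme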
Mtb BioA inh: blocks M. tuberculosis BioA enzyme activity. purified M. tuberculosis BioA enzyme, plate reader. inhibition, % at 9.99 µM. 360,000 compounds, 0.096% hits; in the data active = inhibition above about 40%
FadD28 binding: blocks FadD28 binding to the bisubstrate probe | 360,000 compounds, 0.22% hits | inhibition, % at 12.5 µM | fluorescence polarization; in the data active = inhibition above about 8.5%, passing the limit was not always enough
GDH-TPI counter: counter-screen for M. tuberculosis FBA inhibitors: GDH-TPI coupled enzymes; GDH-TPI coupled enzyme counterscreen, NADH absorbance; inhibition, % at 4.8 µM; 360,000 compounds, 1.2% hits; AID 588335; in the data active = inhibition above about 30%;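 also: 0% = DMSO wells and 100% = wells lacking the enzyme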
Mtb FBA inh: inhibitors of M. tuberculosis fructose-bisphosphate aldolase. P9WQA3. purified M. tuberculosis FBA, fluorescence read-out. inhibition, % at 1 µM. 360,000 compounds, 2.3% hits. AID 588726; in the data active = inhibition above about 27%;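 also: 0% = vehicle and 100% = reference inhibitor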
Target sequence (P9WQA3 whole entry, looked up): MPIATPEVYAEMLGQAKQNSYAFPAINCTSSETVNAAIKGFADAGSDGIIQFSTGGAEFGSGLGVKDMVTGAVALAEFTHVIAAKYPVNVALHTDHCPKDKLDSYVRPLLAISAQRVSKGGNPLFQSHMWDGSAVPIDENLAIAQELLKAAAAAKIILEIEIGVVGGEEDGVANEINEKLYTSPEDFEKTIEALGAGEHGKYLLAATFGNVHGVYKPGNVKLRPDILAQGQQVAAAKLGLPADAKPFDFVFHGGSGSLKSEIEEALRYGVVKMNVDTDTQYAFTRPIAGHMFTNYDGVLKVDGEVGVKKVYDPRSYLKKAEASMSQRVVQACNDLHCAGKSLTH
* hit, by the source's call; · = no result shown; + = active, no number.

SMILES	Rv3671c inh	Mtb BioA inh	FadD28 binding	GDH-TPI counter	Mtb FBA inh
Clc1cccc(N/N=C/c2ccc(N3CCOCC3)cc2)c1	3.1	-2.0	-2.2	9.4	2.1
CO[C@@H]1CN(C)C(=O)c2cc(NS(C)(=O)=O)ccc2OC[C@@H](C)N(C(=O)NC(C)C)C[C@H]1C	·	-1.6	·	·	·
COc1ccc(C2CC(c3ccccc3C(F)(F)F)=NN2c2ccc(S(N)(=O)=O)cc2)cc1 (stereo unspecified)	·	-0.1	-7.4	-10.4	+
CC1(C)CC(=O)C2=C(C1)Nc1ccccc1NC2c1nc2ccccc2[nH]1 (stereo unspecified)	1.0	2.0	-2.3	32.2*	-1.5
CCOC(=O)c1cn2nc(Oc3ccc(NC(C)=O)cc3)ccc2n1	0.6	·	-3.3	-7.9	-4.7
COc1ccc(NC(=O)Nc2ccc3c(c2)C(=O)N([C@H](C)CO)C[C@@H](C)[C@H](CN(C)C)O3)cc1	·	-0.6	·	·	·
CN(C)c1ccc2c(c1)[C@@H]1C[C@@H](CC(=O)NCc3ccncc3)O[C@H](CO)[C@@H]1O2	·	0.0	·	·	·
C=CCNc1oc(-c2ccc(Cl)cc2)nc1C#N	4.8	0.6	-1.9	13.2	3.6
O=C(c1ccco1)N1CCN(c2ccc([N+](=O)[O-])cn2)CC1	9.8	-1.4	0.4	30.7*	2.5
CC(C)n1c(=O)c2ccccc2n1Cc1cn(Cc2ccccc2)nn1	·	11.3	1.5	·	114.8*
COc1ccc2cc3[n+](cc2c1OC)CCc1cc2c(cc1-3)OCO2	-2.2	7.5	-2.0	34.7*	-2.3
COc1ccc(NC(=O)Nc2ccc3c(c2)CC(=O)N([C@@H](C)CO)C[C@@H](C)[C@H](CN(C)C(=O)Nc2ccc(F)cc2)O3)cc1	·	-1.2	·	·	·
C[C@@H]1CN([C@@H](C)CO)S(=O)(=O)c2ccc(C#CC3CC3)cc2O[C@@H]1CN(C)C(=O)C1CCCCC1	·	0.4	·	·	·
O=C(c1ccc(F)cc1)N1C[C@H]2[C@@H](c3ccccc31)[C@@H](CO)N2C(=O)c1ccccc1	·	0.8	·	·	·
Cc1nc2c(C)cccn2c(=O)c1NC(=O)c1ccc(Br)o1	0.2	·	0.9	32.9*	2.2
Cc1ccc(C(=O)N/N=C/c2ccoc2)cc1C	-6.0	49.3*	2.3	1.7	4.1
CCC(=O)Nc1ccc2c(c1)OC[C@H](C)N(Cc1ccccc1C(=O)O)C[C@@H](C)[C@H](OC)CN(C)C2=O	·	-2.4	·	·	·
COC(=O)C1=C(O)/C(=C/c2ccc(OCC(=O)Nc3ccc(OC)cc3)cc2)N=C1C	·	0.2	1.3	33.9*	-0.5
COc1ccc2nc(NC(=O)c3c(C)noc3C)sc2c1	0.0	0.0	-2.0	18.8	7.7
Cc1oc2c(CN(C)C)c(O)ccc2c(=O)c1-c1cscn1	5.6	-0.5	0.5	26.2	65.9*
Cc1ccc(/C=N/NC(=O)C(O)c2ccccc2)o1 (stereo unspecified)	8.5	-1.4	-0.6	30.6*	4.5
CC(C)NC(=O)N(C)C[C@@H]1Oc2ccc(NS(=O)(=O)c3cn(C)cn3)cc2CC(=O)N([C@H](C)CO)C[C@H]1C	·	-2.2	·	·	·
O=c1oc2ccccc2cc1-c1cn2ccccc2n1	-5.6	·	-1.5	29.9	3.8
C/C(=N\Nc1ccc(C(=O)O)cc1)c1ccc(Br)cc1	-3.2	0.5	0.4	55.8*	1.7
COc1ccccc1CNC(=O)C[C@H]1C=C[C@@H](NC(C)=O)[C@H](CO)O1	·	-2.6	·	·	·
SMILES	Rv3671c inh	Mtb BioA inh	FadD28 binding	GDH-TPI counter	Mtb FBA inh
Cc1cc(N(C)Cc2ccccc2)nc(-c2ccccc2)n1	-2.3	-1.2	-5.6	8.9	-3.1
O=C(Nc1ccc2c(c1)[C@@H]1C[C@H](CC(=O)N3CCc4ccccc4C3)O[C@@H](CO)[C@@H]1O2)NC1CCCC1	·	1.3	·	·	·
COc1cccc(Oc2c(C)oc3c(CN4CCCCC4)c(O)ccc3c2=O)c1	1.9	1.4	-0.4	21.7	179.2*
CCCCNS(=O)(=O)c1ccc2nc(-c3cccnc3)cc(C(=O)NCCOC)c2c1	-8.5	·	-2.0	31.8*	1.2
C[C@H]1CCCCO[C@H](CN(C)Cc2ccc(C(F)(F)F)cc2)[C@@H](C)CN([C@@H](C)CO)C(=O)c2cc(NS(=O)(=O)c3cn(C)cn3)ccc2O1	·	-1.0	·	·	·
Cc1ccc(/C=N/NC(=O)c2c[nH]c3ccccc23)o1	6.2	-2.0	-5.7	59.3*	-5.7
O=C(O)c1ccc(N(c2ccccc2)c2ccccc2)cc1	3.8	-0.9	1.0	15.3	+
O=C(N/N=C/c1ccncc1)c1cccc(N/N=C/c2ccncc2)c1	0.0	·	0.9	16.2	-3.2
CN1C(=O)c2cc(NC(=O)NC3CCCC3)ccc2OC[C@H]2O[C@H](CC(=O)O)CC[C@H]21	·	-3.3	·	·	·
O=C(N[C@@H]1CC[C@H](CCNS(=O)(=O)c2ccccc2Cl)O[C@@H]1CO)c1ccc(F)cc1	·	-0.6	·	·	·
COc1ccccc1-c1cc2nc(C)c(CCC(=O)NCc3ccc(F)cc3)c(C)n2n1	-8.1	0.6	-2.4	13.8	13.2
COc1ccc(-c2nc3ccccn3c2NCc2ccc3c(c2)OCO3)cc1	-0.3	4.7	1.4	4.4	11.9
CCNC(=O)c1cc2c(=O)n3cccc(C)c3nc2n(CCc2ccccc2)c1=N	-2.3	-11.4	-2.9	9.3	+
O=C(C[C@@H]1C[C@@H]2c3cc(NC(=O)c4cccnc4)ccc3O[C@@H]2[C@@H](CO)O1)NCc1ccc(Oc2ccccc2)cc1	·	7.6	·	·	·
COc1cccc(C2Nc3ccccc3NC3=C2C(=O)CC(C)(C)C3)c1OC (stereo unspecified)	-7.6	-1.2	0.1	34.8*	2.0
CCOC(=O)c1ccc(-c2ccc3ncnc(NCc4csc(C)n4)c3c2)o1	·	-1.2	-0.8	37.1*	+
C[C@H](CO)N1C[C@H](C)[C@@H](CN(C)Cc2ccc(C(F)(F)F)cc2)Oc2ccc(NC(=O)Cn3cnnn3)cc2C1=O	·	0.7	·	·	·
O=C(COC(=O)c1ccccc1C(=O)c1ccccc1)NCCc1ccccc1	-12.8	·	-0.5	10.5	1.9
CCc1cc(=O)oc2cc(OCC(=O)NCCCN3CCCC3=O)c(Cl)cc12	-3.1	1.8	-3.9	6.8	8.3
Cc1ccc(C)c(/C(O)=C2\C(=O)C(=O)N(Cc3cccnc3)C2c2cccnc2)c1 (stereo unspecified)	-0.2	0.4	-2.5	37.5*	-16.2
CCOC(=O)c1nn(-c2ccccc2)c(C#N)c1N	-28.4	·	0.0	9.8	+
CNc1cncc(-c2ccoc2)n1	·	-2.3	-2.1	5.8	177.0*
CCOC(=O)c1cc2c(=O)n3ccccc3nc2n(Cc2ccco2)c1=NC(=O)c1cccnc1	-0.6	13.2	-0.4	14.5	130.5*
